Several values for one entry are separate records, joined by “and”; a condition that tells them apart may be missing. Equal values may be shown once. Inconclusive results are not listed. A structure can be active in one record and inactive in another. Activity calls are given as the source filed them. The calls were made as follows, unless noted: active = hit-call score of the fitted dose curve at least 0.9, where 1 is the maximum; inconclusive = response in the unintended direction; inactive = score below 0.9.
Columns and labels:
[1] = read-out: Thyroid Hormone Responsive (THRSP), THRSP (gene 7069); assay: LTEA_HepaRG_THRSP: Life Technologies and Expression Analysis (LTEA) Assay for Thyroid Hormone Responsive (THRSP) using HepaRG (AID 2283536; active = hit-call score of the fitted dose curve at least 0.9, where 1 is the maximum; inactive = score below 0.9); settings: mRNA level, 48 h; actives raise or lower the signal
Summary of the method: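 Differentiated human HepaRG cells were exposed in duplicate for 48 h in serum-free induction medium to eight concentrations (top 100 uM, half-log steps, 0.5% DMSO). Expression was quantified by TaqMan qRT-PCR, normalized to ACTB, GAPDH and POLR2A, with bidirectional fitting against DMSO.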

[2] = read-out: Cellular tumor antigen p53 (Homo sapiens) (UniProt P04637); assay: LTEA_HepaRG_TP53: Life Technologies and Expression Analysis (LTEA) Assay for Tumor Protein P53 (TP53) using HepaRG (AID 2283537; active = hit-call score of the fitted dose curve at least 0.9, where 1 is the maximum; inactive = score below 0.9); settings: mRNA level, 48 h; actives raise or lower the signal
Summary of the method: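 Differentiated HepaRG cells in serum-free induction medium exposed 48 h in duplicate to 8 half-log concentrations, top 100 uM, 0.5% DMSO. TP53 mRNA by TaqMan qRT-PCR (Fluidigm), normalized to ACTB, GAPDH, POLR2A; fitted bidirectionally versus DMSO.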

[3] = read-out: UDP glucuronosyltransferase (UGT1A1), UGT1A1 (gene 54658); assay: LTEA_HepaRG_UGT1A1: Life Technologies and Expression Analysis (LTEA) Assay for UDP glucuronosyltransferase (UGT1A1) using HepaRG (AID 2283538; active = hit-call score of the fitted dose curve at least 0.9, where 1 is the maximum; inactive = score below 0.9); settings: mRNA level, 48 h; actives raise or lower the signal
Summary of the method: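 Human liver HepaRG cultures receive test chemical for 48 h, up to 100 uM in 0.5% DMSO, with phenobarbital induction controls. UGT1A1 mRNA is measured by qRT-PCR and normalized to ACTB, GAPDH and POLR2A.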

[4] = read-out: UDP glucuronosyltransferase (UGT1A6), UGT1A6 (gene 54578); assay: LTEA_HepaRG_UGT1A6: Life Technologies and Expression Analysis (LTEA) Assay for UDP glucuronosyltransferase (UGT1A6) using HepaRG (AID 2283539; active = hit-call score of the fitted dose curve at least 0.9, where 1 is the maximum; inactive = score below 0.9); settings: mRNA level, 48 h; actives raise or lower the signal
Summary of the method: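 Expression was quantified by TaqMan qRT-PCR on Fluidigm arrays with ACTB/GAPDH/POLR2A normalization and bidirectional fitting against 0.5% DMSO. HepaRG cells (~100,000/well) were treated in duplicate for 48 h at eight half-log concentrations up to 100 uM in serum-free induction medium.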

[5] = read-out: X-box binding protein 1 (XBP1), XBP1 (gene 7494); assay: LTEA_HepaRG_XBP1: Life Technologies and Expression Analysis (LTEA) Assay for X-box binding protein 1 (XBP1) using HepaRG (AID 2283540; active = hit-call score of the fitted dose curve at least 0.9, where 1 is the maximum; inactive = score below 0.9); settings: mRNA level, 48 h; actives raise or lower the signal
Summary of the method: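 XBP1 transcript by qRT-PCR (housekeeping-normalized: ACTB, GAPDH, POLR2A) after 48 h chemical treatment of HepaRG cells, 8-point half-log series topping at 100 uM, vehicle 0.5% DMSO. Gain and loss of signal fitted relative to DMSO.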

[6] = LTEA_HepaRG_LDH_cytotoxicity: Cytotoxicity Assessment in the Life Technologies and Expression Analysis (LTEA) Assay (AID 2283563);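 as to AC50: LDH activity released into spent culture medium as a marker of cell death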
Summary of the method: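 LDH release into culture medium read after 48 h chemical treatment of HepaRG cells. Duplicate wells, eight-point half-log series topping at 100 uM, 0.5% DMSO vehicle and baseline.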

[7] = ATG_XTT_Cytotoxicity: Cytotoxicity Assessment in the Attagene TRANS-FACTORIAL HepG2 Assay (AID 2283584)
Summary of the method: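 Viability endpoint from XTT after 24 h chemical exposure of reporter-transfected human HepG2 liver cells; signal loss fitted relative to DMSO negative control.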

[8] = TOX21_p53_BLA_p2_viability: Viability Assessment in the Tox21 HCT-116 p53 Agonism Beta-lactamase Assay, Phase 2 (AID 2283591);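 also: compound exposure lasted 16 h at 37 °C; actives lower the ATP signal meaning cytotoxicity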
Summary of the method: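 HCT-116 p53-bla cells (4000/well) rested 5 h at 37C, then received compounds in DMSO (217-fold dilution) for 16 h at 37C, 5% CO2. After the CCF4 read, CellTiter-Glo was added; ATP luminescence was read after 30 min at room temperature.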

[9] = biological target: Cellular tumor antigen p53 (Homo sapiens) (UniProt P04637); assay: TOX21_p53_BLA_p2_ratio: Tox21 HCT-116 p53 Agonism Beta-lactamase Assay, Ratio, Phase 2 (AID 2283592)
Chain of Cellular tumor antigen p53 (Homo sapiens) (P04637 whole entry, looked up): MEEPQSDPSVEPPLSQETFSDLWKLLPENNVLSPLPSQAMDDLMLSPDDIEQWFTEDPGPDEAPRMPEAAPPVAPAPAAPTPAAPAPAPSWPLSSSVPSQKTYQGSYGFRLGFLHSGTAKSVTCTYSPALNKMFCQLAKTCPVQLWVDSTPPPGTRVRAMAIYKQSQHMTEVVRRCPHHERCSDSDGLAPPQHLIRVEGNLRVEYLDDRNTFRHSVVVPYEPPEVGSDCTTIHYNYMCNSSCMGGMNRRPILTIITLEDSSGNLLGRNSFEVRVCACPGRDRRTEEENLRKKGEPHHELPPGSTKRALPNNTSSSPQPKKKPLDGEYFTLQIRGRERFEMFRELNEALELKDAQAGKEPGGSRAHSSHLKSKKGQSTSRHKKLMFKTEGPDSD
Summary of the method: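 Gain-of-signal p53 agonism was scored from the beta-lactamase FRET ratio (460/530 nm, 405 nm excitation) in HCT116 cells treated 16 h at 37C, 5% CO2, with DMSO serving as negative control and baseline.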

[10] = TOX21_p53_BLA_p3_viability: Viability Assessment in the Tox21 HCT-116 p53 Agonism Beta-lactamase Assay, Phase 3 (AID 2283593);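 also: cells exposed to compound for 16 h before reading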
Summary of the method: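 HCT-116 cells (4000/well) rested 5 h at 37C, then got DMSO compounds by pin tool (217-fold dilution) for 16 h at 37C, 5% CO2. After the bla read, CellTiter-Glo was added and luminescence read at 30 min, room temperature.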

[11] = biological target: Cellular tumor antigen p53 (Homo sapiens) (UniProt P04637); assay: TOX21_p53_BLA_p3_ratio: Tox21 HCT-116 p53 Agonism Beta-lactamase Assay, Ratio, Phase 3 (AID 2283596)
Summary of the method: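 HCT116 p53-bla cells (4000/well) given compound in DMSO (217-fold dilution) after 5 h, incubated 16 h at 37C. CCF4-AM substrate 2 h at room temperature; 460/530 nm emission ratio, gain fitted against DMSO.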

[12] = TOX21_p53_BLA_p4_viability: Viability Assessment in the Tox21 HCT-116 p53 Agonism Beta-lactamase Assay, Phase 4 (AID 2283597);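 also: hits lower the luminescence signal meaning cytotoxicity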
Summary of the method: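 Following a 16 h exposure at 37C, the treated HCT116 wells were first read for the FRET ratio. They were then lysed with CellTiter-Glo, and ATP luminescence was recorded after 30 min at room temperature.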

[13] = biological target: Cellular tumor antigen p53 (Homo sapiens) (UniProt P04637); assay: TOX21_p53_BLA_p5_ratio: Tox21 HCT-116 p53 Agonism Beta-lactamase Assay, Ratio, Phase 5 (AID 2283599)
Summary of the method: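 HCT-116 cells carrying a p53-inducible beta-lactamase reporter were seeded at 4000 cells/well and dosed after 5 h with compound in DMSO (217-fold dilution). After 16 h at 37C, CCF4-AM substrate was added for 2 h, and the 460/530 nm emission ratio was scored as gain-of-signal versus DMSO.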

[14] = TOX21_p53_BLA_p5_viability: Viability Assessment in the Tox21 HCT-116 p53 Agonism Beta-lactamase Assay, Phase 5 (AID 2283600)
Summary of the method: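 After the 460/530 nm beta-lactamase measurement, the wells received an ATP-detection luciferase reagent; signal was read 30 min later at RT. Compound treatment lasted 16 h on cells pre-incubated 5 h post-seeding.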

[15] = biological target: Cellular tumor antigen p53 (Homo sapiens) (UniProt P04637); assay: TOX21_p53_BLA_p4_ratio: Tox21 HCT-116 p53 Agonism Beta-lactamase Assay, Ratio, Phase 4 (AID 2283601)
Summary of the method: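 HCT116 cells carrying an inducible beta-lactamase reporter were plated at 4000 cells/well, rested 5 h, then exposed to compounds in DMSO (217-fold dilution) for 16 h at 37C. CCF4-AM substrate was loaded 2 h at room temperature; 460/530 nm emission ratio scored gain-of-signal versus DMSO.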

[16] = Tanguay_ZF_120hpf_MORT_legacy: (Legacy) Oregon State University Tanguay Lab 120 Hour Post-fertilization zebrafish Assay for Mortality (AID 2283633);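 as to AC50: fitted as increase in binary mortality versus DMSO negative control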
Summary of the method: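 Static waterborne exposure from 6 to 120 hpf at 28C of single dechorionated wild-type (5D) embryos per well, 0.64% DMSO final. Death recorded present/absent by brightfield at 24 and 120 hpf.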

[17] = Tanguay_ZF_120hpf_YSE_legacy: (Legacy) Oregon State University Tanguay Lab 120 Hour Post-fertilization zebrafish Assay for Yolk Sac Edema (AID 2283634)
Summary of the method: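 Presence or absence of yolk sac edema was recorded at 120 hpf in surviving larvae. These were wild-type Tropical 5D embryos, chorion removed at 4 hpf, held in static exposure at 28C from 6 hpf with 0.64% DMSO vehicle.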

[18] = Tanguay_ZF_120hpf_AXIS_legacy: (Legacy) Oregon State University Tanguay Lab 120 Hour Post-fertilization zebrafish Assay for Body Axis Malformation (AID 2283635)
Summary of the method: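 Binary scoring of axis defects at 120 hpf under brightfield, fitted positive versus DMSO. Tropical 5D embryos, chorion removed by pronase at 4 hpf, were singly exposed in sealed, dark plates at 28C from 6 hpf; DMSO 0.64% final.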

[19] = Tanguay_ZF_120hpf_EYE_legacy: (Legacy) Oregon State University Tanguay Lab 120 Hour Post-fertilization zebrafish Assay for Eye Malformation (AID 2283636);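 also: binary presence or absence of eye malformation scored by brightfield in 120 hpf larvae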
Summary of the method: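 Dechorionated wild-type Tropical 5D zebrafish embryos were exposed statically from 6 hpf, one per well, to 120 hpf at 28C in sealed, foil-covered plates with 0.64% DMSO. Eye malformation was scored present/absent by brightfield microscopy against DMSO controls.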

[20] = Tanguay_ZF_120hpf_SNOU_legacy: (Legacy) Oregon State University Tanguay Lab 120 Hour Post-fertilization zebrafish Assay for Snout Malformation (AID 2283637)
Summary of the method: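 Tropical 5D wild-type zebrafish embryos, dechorionated with pronase at 4 hpf, were exposed singly from 6 hpf to 120 hpf statically at 28C in 0.64% DMSO. Snout malformation was scored present/absent by brightfield microscopy, fitted against DMSO.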

Measured: AC50

CCCCC(CC)COC(=O)CCCCCCCC(=O)OCC(CC)CCCC (centres undefined)
inactive: all assays above

CN(C)CCCN(C)CCCN(C)C
not listed: [8] | [10] | [12] | [13]
inactive: all other assays above

Oc1ccc(O)cc1
inactive: [1] | [2] | [3] | [4] | [5] | [6] | [7] | [8] | [9] | [11] | [13] | [15] | [17] | [18] | [19] | [20]
active: [8] 72.8 µM and 70 µM | [9] 20.2 µM | [10] 42.5 µM and 61.1 µM and 38.2 µM | [11] 21.4 µM | [12] 47.1 µM and 70.6 µM and 36.2 µM | [14] 17 µM and 35.8 µM and 37.7 µM | [16] 1.77 µM

CC1(C)C(=O)NC(=O)N1CO
not listed: [9] | [10] | [12]
inactive: all other assays above

O=C1O[C@H]([C@H](O)CO)C(O)=C1O
not listed: [14] | [20]
inactive: all other assays above

COC(=O)[C@H]1[C@H]2C[C@@H]3c4[nH]c5cc(OC)ccc5c4CCN3C[C@H]2C[C@@H](OC(=O)c2cc(OC)c(OC)c(OC)c2)[C@@H]1OC
active: [1] 28.3 µM | [3] 66.1 µM | [4] 55.3 µM | [5] 42.2 µM | [6] 30.3 µM
inactive: all other assays above

From PubChem BioAssay (EPA / NIEHS)
